Assay outcomes (PubChem)
Cruzain inh Det – inhibitors of Trypanosoma cruzi cruzain with detergent. purified cruzain, Z-FR-AMC fluorescence, 0.01% Triton. AID 1478. Potency, µM, inactives show max response, negative = inhibition, usual class: inhibitors. actives 0.43% (n = 200,000);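 further: plate controls were neutral wells for no effect and buffer without enzyme for full effect; nearly all actives have a fitted effect of over 40% in size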
Target sequence (P25779 123-467 limits assumed): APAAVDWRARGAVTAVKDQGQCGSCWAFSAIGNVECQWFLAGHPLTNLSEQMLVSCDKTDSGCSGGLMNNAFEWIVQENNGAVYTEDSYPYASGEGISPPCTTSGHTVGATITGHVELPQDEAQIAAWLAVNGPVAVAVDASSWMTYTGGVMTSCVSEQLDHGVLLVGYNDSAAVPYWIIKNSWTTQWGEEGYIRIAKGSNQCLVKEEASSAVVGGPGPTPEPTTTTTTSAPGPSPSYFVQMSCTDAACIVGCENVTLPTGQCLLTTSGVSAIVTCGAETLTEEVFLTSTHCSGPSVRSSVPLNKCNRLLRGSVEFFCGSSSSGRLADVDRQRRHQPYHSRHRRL
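Detergent-containing run (0.01% Triton X-100) in acetate buffer pH 5.5 with 5 mM DTT: enzyme at 1.5 nM final, 15 min compound preincubation at room temperature, then 2 uM Z-FR-AMC substrate. Activity taken as 60 s fluorescence increase at 360/450 nm.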
Cruzain inh noDet – cruzain (T. cruzi) inhibition without detergent; purified cruzain, Z-FR-AMC fluorescence, no detergent; Potency, µM, for the others: max response, negative = inhibition, actives largely listed as inhibitors; actives 2.3% (n = 200,000); AID 1476;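 further: plate controls were enzyme without inhibitor for no effect and buffer without enzyme for full effect; nearly all actives have a fitted effect of over 40% in size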
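Detergent-free condition (0.00005% Triton X-100) in acetate buffer pH 5.5 with DTT. 1.5 nM enzyme and compound were pre-mixed 15 min, then 2 uM Z-FR-AMC substrate added; reaction progress from fluorescence change between first and third reads (60 s).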
The depositor's hits bear a star. In the library only some 2.5% were active in any assay of this set; here they are far more common. The call rests on the fitted dose curve; in most records, active means well fitted curve in the direction sought with a large enough effect; inconclusive means small, poorly fitted or top-dose-only effect, or another doubt; inactive means no such curve, though single readings can be large; an effect the other way counts as inactive or inconclusive. Potency means the concentration at half of the fitted maximal effect.

`COc1ccc(COc2ccsc2C(=O)Nc2ccc(Cl)cc2)cc1` gave Cruzain inh Det 6.3% and Cruzain inh noDet -8.6%.
`COC(=O)[C@@]1(Cc2ccccc2)[C@H]2c3cc(C(=O)N(C)C)n(CCF)c3C[C@H]2CN1C(=O)c1ccccc1` gave Cruzain inh Det 0.6% and Cruzain inh noDet inconclusive.
For COc1cc(/C=N/O)cc(Cl)c1OC the results were Cruzain inh Det -3.2% and Cruzain inh noDet -2.5%.
Cc1cc(C(=O)COc2ccc(C#N)cc2)c(C)n1-c1ccc2c(c1)OCO2 was read as Cruzain inh Det -1.8% and Cruzain inh noDet 25.1µM*.
COc1ccc(COc2cc(-c3cccc(OC)c3)nc3ccc(NC(=O)c4cccnc4)cc23)cc1 was read as Cruzain inh Det -0.4% and Cruzain inh noDet 12.5%.
For CC1=NN(c2ccccc2)C(=O)/C1=C\c1c(C)[nH]n(-c2ccccc2)c1=O the results were Cruzain inh Det 0.9% and Cruzain inh noDet 1.7%.
Cc1cccc(-c2nc3c(cnn3-c3ccccc3)c(=O)n2-c2ccc(Cl)cc2)c1 was read as Cruzain inh Det -9.5% and Cruzain inh noDet inconclusive.
`Cc1cccc(C)c1NC(=O)CSc1nccn1C` gave Cruzain inh Det -0.3% and Cruzain inh noDet -0.8%.
For CCOC(=O)C1CCN(C(=O)CNS(=O)(=O)c2cccs2)CC1 the results were Cruzain inh Det 4.7% and Cruzain inh noDet -3.7%.
COc1ccc(NC(=O)c2cc(=O)c3ccc(C)c(C)c3o2)cc1Cl was read as Cruzain inh Det -1.3% and Cruzain inh noDet -1.3%.
Cc1cc2oc(=O)cc(-c3ccccc3)c2c(C)c1-c1ccoc1 was read as Cruzain inh Det -1.1% and Cruzain inh noDet -26.9%.
For CCCCN(C)C(=O)C1CCC(=O)N(c2cc(OC)c(OC)c(OC)c2)C1c1ccc(OC)cc1 (centres undefined) the results were Cruzain inh Det 0.2% and Cruzain inh noDet inconclusive.
CCN(CC)c1ccc2cc(-c3nc(-c4ccc(Cl)cc4Cl)cs3)c(=O)oc2c1 was read as Cruzain inh Det 1.7% and Cruzain inh noDet 8.0%.
Screening C/C(=N/Nc1nc(-c2ccc(Cl)cc2)cs1)c1cccs1 returned Cruzain inh Det inconclusive and Cruzain inh noDet 3.98µM*.
For CCN(CC)CCNC(=O)c1cc2c(=O)n(C)c3ccccc3c2n1C the results were Cruzain inh Det -17.0% and Cruzain inh noDet 1.0%.
Cc1ccc(C(=O)c2sc(Nc3ccc(F)cc3)c(C#N)c2N)cc1 was read as Cruzain inh Det -8.7% and Cruzain inh noDet inconclusive.
Screening Cc1cc(C)n(Cc2ccc(Cl)cc2Cl)c(=O)c1S(=O)(=O)c1ccccc1 returned Cruzain inh Det -8.8% and Cruzain inh noDet -14.4%.
Screening CCOc1ccc(Nc2c(S(=O)(=O)c3ccc(C)cc3)cnc3cc(OC)c(OC)cc23)cc1 returned Cruzain inh Det -3.5% and Cruzain inh noDet inconclusive.
Screening CC(=O)N1C2(C=CC1(C)C(=O)NCCN1CCOCC1)CCCCC2 (centres undefined) returned Cruzain inh Det -0.9% and Cruzain inh noDet -2.7%.
Screening N#Cc1cccc(CS(=O)(=O)c2nc3ccccc3s2)c1 returned Cruzain inh Det 0.4% and Cruzain inh noDet -5.8%.
Screening N#Cc1nc(-c2cccc3ccccc23)oc1NCCN1CCCCC1 returned Cruzain inh Det 28.2µM* and Cruzain inh noDet -8.2%.
Screening CCc1nn2c(=O)cc(COC(=O)C(CC)c3ccccc3)nc2s1 (centres undefined) returned Cruzain inh Det -1.9% and Cruzain inh noDet -4.0%.
Screening Cc1ccc(N2CCN(C(=S)c3ccc(N(C)C)cc3)CC2)cc1 returned Cruzain inh Det -0.9% and Cruzain inh noDet 20µM*.
CCc1ccc(C(=O)c2cn(Cc3ccc(F)cc3)c3cc(OC)c(OC)cc3c2=O)cc1 was read as Cruzain inh Det -9.0% and Cruzain inh noDet inconclusive.
O=C(c1ccco1)N1CCN(c2nc3ccccc3n3nnnc23)CC1 was read as Cruzain inh Det -2.3% and Cruzain inh noDet -15.9%.
For Cc1cc(C)c2c(c1)-c1c(ssc1=S)C(C)(C)N2C(=O)CN1C(=O)c2ccccc2C1=O the results were Cruzain inh Det -7.4% and Cruzain inh noDet inconclusive.
For COc1cccc(/C=C2/SC(=O)N(CC(=O)N3CCc4ccccc4C3)C2=O)c1OCC(=O)O the results were Cruzain inh Det -1.4% and Cruzain inh noDet inconclusive.
For Cc1cc(N2CCCCC2)nc2ccc(NC(=O)CCC(=O)N3CCN(c4cccc(Cl)c4)CC3)cc12 the results were Cruzain inh Det 15.8µM* and Cruzain inh noDet inconclusive.
Screening COC(=O)c1ccc(CC(=O)c2nc3ccccc3s2)cc1 returned Cruzain inh Det -2.0% and Cruzain inh noDet 31.6µM*.
`CCc1ccc(NC(=O)CSc2nc(C)c(C(=O)Nc3ccc(Cl)cc3)c(-c3ccc(OC)cc3)c2C#N)cc1` gave Cruzain inh Det -1.7% and Cruzain inh noDet 7.94µM*.
Cc1ccc2oc(-c3cccc(NC(=S)NC(=O)/C=C/c4ccco4)c3)nc2c1 was read as Cruzain inh Det -7.0% and Cruzain inh noDet 3.98µM*.
O=C(NC1CCCC1)c1ccc2c(=O)n(Cc3ccccc3)c(SCc3ccccc3)nc2c1 was read as Cruzain inh Det -0.2% and Cruzain inh noDet -7.0%.
`CCc1ccc(N2C(=O)CS(=O)(=O)C23C(=O)N(Cc2ccccc2F)c2ccccc23)cc1` (centres undefined) gave Cruzain inh Det -4.8% and Cruzain inh noDet 3.16µM*.
For CC1=NN2C(=N)/C(=C\c3ccc(SCc4ccccc4)o3)C(=O)N=C2S1 the results were Cruzain inh Det -0.9% and Cruzain inh noDet 7.94µM*.
For Cc1nc(NC(=O)/C=C/c2ccccc2)sc1C(=O)Nc1ccccc1Cl the results were Cruzain inh Det -3.5% and Cruzain inh noDet 10µM*.
`O=C(CN(C(=O)CSc1nc2ccccc2o1)c1ccccc1)NC1CCCCC1` gave Cruzain inh Det 4.1% and Cruzain inh noDet -3.0%.
Screening CCC1=C2CC[C@H]3C(=O)NC(=O)[C@H]3[C@H]2[C@@]2(C)C(=NCCc3c[nH]c4ccccc34)OC(=O)N2C1=O returned Cruzain inh Det -8.3% and Cruzain inh noDet -3.5%.
For CC1CCCC(C)N1C(=O)CSc1nnc(NC(=O)Cc2cccs2)s1 (centres undefined) the results were Cruzain inh Det 2.0% and Cruzain inh noDet 3.7%.
Screening O=C(c1cnccn1)N1CCC2(CC1)CCN(c1ncccn1)CC2 returned Cruzain inh Det -1.2% and Cruzain inh noDet 1.2%.
For O=C(Nc1nc(-c2cccs2)c(-c2cccs2)s1)C1(c2ccccc2)CC1 the results were Cruzain inh Det -1.3% and Cruzain inh noDet 10µM*.
Screening CC1=C(C(=O)Nc2ccc(Cl)cc2)C(c2cccs2)n2nc(SCc3cccc(Cl)c3)nc2N1 (centres undefined) returned Cruzain inh Det -1.1% and Cruzain inh noDet 3.16µM*.
Screening Cc1ccc(S(=O)(=O)N/N=C2/CC(c3ccccc3)Oc3ccccc32)cc1 (centres undefined) returned Cruzain inh Det -2.6% and Cruzain inh noDet 25.1µM*.
For Cc1ccc(N2CCN(C(=O)C3CCN(S(=O)(=O)c4ccc5c(c4)oc(=O)n5C)CC3)CC2C)cc1 (centres undefined) the results were Cruzain inh Det 1.4% and Cruzain inh noDet 6.9%.
For CCn1c(COc2ccc3c(c2)CCCC3)nnc1SCC(=O)Nc1nccs1 the results were Cruzain inh Det 8.9% and Cruzain inh noDet 7.94µM*.
